Screening results: PubChem BioAssay, National Center for Advancing Translational Sciences (NCATS)
Tau fluor counter: counter-screen for tau fibril formation inhibitors | AID 1463 | Potency, µM (doses to about 57.7 µM), for the others: top-dose activity change, negative = decrease | actives 0.93% (n = 280,000) | tau K18 P301L Alexa594 fluorescence, heparin fibrillization; note: nearly all actives have a fitted effect of over 55% in size
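Human K18 P301L tau (15 uM unlabeled plus 0.24 uM Alexa 594-labeled, final) in 100 mM sodium acetate pH 7 was mixed with compound and 20 uM heparin and incubated 6 hr at 37 C.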
TR SRC2 fluor cs: counter-screen for TRb-SRC2 inhibitors: fluorescence interference; TRb/SRC2 Texas Red total fluorescence interference; actives 0.29% (n = 280,000); Potency, µM (top dose mostly 106 µM), without a hit: at the top dose fluorescence change, negative = quenching; AID 1479; active = well fitted curve in either direction with a large enough effect; inconclusive = small, poorly fitted or top-dose-only effect
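Human TRb ligand-binding domain at 0.6 uM with 20 nM Texas Red SRC2 peptide in Tris buffer containing 1 uM T3 and 5% DMSO, incubated with compound 5 h at ambient temperature. Total fluorescence (555/632 nm) calculated as parallel + 2 × perpendicular.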
GoLoco inh red: inhibitors of human Gai1-RGS12 GoLoco interaction (red fluorophore); actives 0.44% (n = 230,000); Potency, µM (titrated, usually from 61.6 µM), inactives show top-dose activity, negative = inhibition, most hits filed as inhibitors; P63096; Gai1:RGS12 GoLoco peptide FP, rhodamine, 10 min; active = well fitted inhibition curve with a large enough effect, not every such curve was filed as active; inactive = no such curve, though single readings can be large or run the other way; note: nearly all actives have a fitted effect of over 30% in size
Tau fibril ThT: tau fibrillization inhibition (ThT binding). recombinant tau K18 P301L, heparin-induced fibrillization, ThT fluorescence. Potency, µM (highest dose often 57.4 µM), without a hit: at the highest dose activity, negative = inhibition, hits mostly inhibitors. actives 2.1% (n = 270,000). AID 1460; note: nearly all actives have a fitted effect of over 55% in size
Target sequence (P10636 561-689 P618L limits assumed): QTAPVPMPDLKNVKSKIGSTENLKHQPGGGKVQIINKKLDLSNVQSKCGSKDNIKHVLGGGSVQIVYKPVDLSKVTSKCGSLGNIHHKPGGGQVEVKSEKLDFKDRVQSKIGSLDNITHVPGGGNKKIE
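ThT emission at 510 nm, taken 1 hr after adding 30 uM dye, quantifies aggregates formed when 20 uM heparin acts on human tau K18 P301L for 6 hr at 37 C.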
TRb SRC2 PPI: inhibitors of human thyroid hormone receptor beta-SRC2 interaction; actives 0.065% (n = 280,000); AID 1469; TRbeta-SRC2 peptide binding, fluorescence polarization; receptor liganded with 1 µM T3; P10828; Potency, µM (series often up to 106 µM), for the others: at the top dose activity change, negative = inhibition, hits mostly inhibitors;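 note: plate controls were bound peptide for no effect and peptide without receptor for full effect; nearly all actives have a fitted effect of over 50% in size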
Target sequence (P10828 whole entry, looked up): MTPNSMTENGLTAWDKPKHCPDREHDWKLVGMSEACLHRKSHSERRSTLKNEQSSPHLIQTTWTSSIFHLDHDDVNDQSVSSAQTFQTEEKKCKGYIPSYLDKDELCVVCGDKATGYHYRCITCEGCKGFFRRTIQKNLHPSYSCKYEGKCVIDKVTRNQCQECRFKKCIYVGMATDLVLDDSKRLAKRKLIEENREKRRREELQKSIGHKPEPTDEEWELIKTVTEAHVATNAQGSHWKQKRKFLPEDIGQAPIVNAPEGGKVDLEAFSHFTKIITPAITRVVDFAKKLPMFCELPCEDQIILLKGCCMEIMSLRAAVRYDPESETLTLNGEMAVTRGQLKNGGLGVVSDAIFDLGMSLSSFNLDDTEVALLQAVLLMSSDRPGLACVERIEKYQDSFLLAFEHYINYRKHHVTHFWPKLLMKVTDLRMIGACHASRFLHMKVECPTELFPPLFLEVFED
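Each compound concentration gave % activity, normalized to unbound and bound Texas Red SRC2 controls, from polarization read after 5 hr ambient incubation with T3-loaded human TRb LBD.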
Tau FP inhib: blocks human tau fibril formation measured by polarization. P10636. K18 P301L tau heparin fibrillization, Alexa594 FP, 6 h. Potency, µM (doses to about 57.7 µM), for the others: at the highest dose activity, negative = inhibition, hits mostly inhibitors. actives 0.39% (n = 280,000); note: nearly all actives have a fitted effect of over 55% in size
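Quantitative HTS format: compounds meet 15 uM recombinant K18 P301L tau and Alexa 594-tau tracer in 100 mM sodium acetate pH 7; 20 uM heparin triggers fibrillization at 37 C over 6 hr; FP gives the signal.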
An asterisk follows results filed as active; ? = inconclusive; · = no result shown; [ ] = another dose, or the depositor's remark. Compounds with a hit are over-represented: about 3.2% of the library has one in this group of screens. Unless noted, calls come from the whole dose curve; as a rule, active = well fitted curve in the direction sought with a large enough effect; inconclusive = small, poorly fitted or top-dose-only effect, or another doubt; inactive = no such curve, though single readings can be large; an effect the other way counts as inactive or inconclusive. Unless noted, % is set by controls: 0 for no effect and ±100 for the full control effect; potency is the fitted concentration of half-maximal effect.

SMILES	Tau fluor counter	TR SRC2 fluor cs	GoLoco inh red	Tau fibril ThT	TRb SRC2 PPI	Tau FP inhib
Cc1ccc(N2C(=O)/C(=C\c3ccco3)SC2=S)cc1	-18%	-2%	180%	-13%	11%	-2%
S=c1[nH]c(-c2ccccc2)cn1/N=C/c1cccc2ccccc12	?	-3%	6%	3.5µM*	3%	10%
O=C1N=c2ccccc2=C1c1sc(Nc2ccc(O)cc2)nc1O	14µM*[quencher]	-16%	43%	2.2µM*	-1%	5%
Cc1cccc(NC(=O)Cn2c(O)c(N=NC(=O)c3ccccc3O)c3ccccc32)c1	?	-1%	4%	16µM*	-1%	0%
O=c1c(-c2ccc(O)cc2)coc2cc(O)cc(O)c12	?	-5%	-4%	?	1%	-5%
CCOC(=O)c1c(N)sc(-c2ccccc2)c1C	?	-6%	-1%	25µM*	-10%	6%
O=C(CCCc1c[nH]c2ccccc12)Nc1ccc2ccccc2c1	8.9µM*[quencher]	-3%	12%	?	0%	?
C[C@@](N)(Cc1ccc(O)c(O)c1)C(=O)O	?	?	-7%	4.5µM*	-1%	?
CCc1ccc(CCC(=O)O)nc1	·	·	7%[14.2 µM]	·	·	·
CN1/C(=C\C(=O)Nc2ccc(Br)cc2)C(C)(C)c2ccccc21	7.1µM*[quencher]	-5%	-4%	?	-4%	4%
CCOc1ccc2nc(/N=C/c3c(C)[nH]n(-c4ccc(C)cc4)c3=O)sc2c1	-27%	-5%	7%	?	-5%	-1%
CC(=O)OC[C@@H]1O[C@H](CCO/N=C\[C@@H](C)[C@H](OCc2ccccc2)C(C)C)C=C[C@@H]1OC(C)=O	-10%[11.6 µM]	-4%[11.2 µM]	·	-7%[11.5 µM]	0%[11.2 µM]	0%[11.6 µM]
CCC(C(=O)Nc1ccccc1OC)n1c(C(=O)OC)cc2sc(Cl)cc21 (stereo not drawn)	-30%	20µM*[quencher]	·	-6%	-19%	-16%
CCc1cc2c(=O)c(-c3ccc4c(c3)OCCO4)coc2cc1OS(C)(=O)=O	-29%	-2%	10%	-17%	9%	-8%
CC(C)C[C@H](NC(=O)[C@H](CC(C)C)NC(=O)[C@H](CCC(N)=O)NC(=O)[C@H](CO)NC(=O)[C@@H]1CCCN1C(=O)[C@H](CO)NC(=O)[C@H](CO)NC(=O)[C@@H](NC(=O)[C@H](Cc1cnc[nH]1)NC(=O)[C@H](CCC(=O)O)NC(=O)[C@H](Cc1ccc(O)cc1)NC(=O)[C@H](CCCCN)NC(=O)[C@H](CCC(N)=O)NC(=O)[C@H](Cc1ccc(O)cc1)NC(=O)[C@H](CC(=O)O)NC(=O)[C@@H](NC(=O)[C@@H]1CCCN1C(=O)[C@H](CC(=O)O)NC(=O)[C@H](CC(N)=O)NC(=O)[C@H](CC(=O)O)NC(=O)CNC(=O)[C@H](CC(=O)O)NC(=O)[C@@H]1CCCN1C(=O)[C@H](CCC(N)=O)NC(=O)[C@H](Cc1ccc(O)cc1)NC(=O)[C@H](C)NC(=O)[C@H](Cc1c[nH]c2ccccc12)NC(=O)[C@H](Cc1ccccc1)NC(=O)[C@@H](NC(=O)[C@@H](N)CO)[C@@H](C)O)[C@@H](C)O)[C@@H](C)O)C(=O)N[C@@H](C)C(=O)N1CCC[C@H]1C(=O)NCC(=O)N[C@@H](CC(=O)O)C(=O)N[C@@H](Cc1ccc(O)cc1)C(=O)O	·	-2%	·	·	-7%	·
CO[C@@H]1COC(=O)C/C=C\[C@H](C)COC(=O)[C@H](Cc2ccccc2)NC(=O)C/C=C\[C@H]1C	-8%[11.6 µM]	-3%[11.2 µM]	·	-8%[11.5 µM]	-2%[11.2 µM]	-10%[11.6 µM]
COc1ccc(C2=C(Nc3ccc(C)cc3)c3ccccc3C2=O)cc1	-23%	2%	14%	-13%	-9%	5%
CNc1nc(N/N=C/c2ccc([N+](=O)[O-])cc2)nc(Nc2ccccc2)n1	16µM*[quencher]	1%	2%	4µM*	-2%	-7%
CCOc1ccc(Nc2nc3c(S(=O)(=O)c4ccc(C(C)C)cc4)nnn3c3ccsc23)cc1	?	-1%	·	8%	-1%	-9%
C=CCn1c(N)c(C(=O)NCC2CCCO2)c2nc3ccccc3nc21 (stereo not drawn)	-7%	-2%	·	-6%	0%	1%
COC(=O)C/C=C\[C@@H](C)[C@@H](/C=N\O[C@@H](C)CN1CCCCc2nc(C)c(C)cc21)OC	-2%[11.6 µM]	-8%[11.2 µM]	·	-3%[11.5 µM]	4%[11.2 µM]	1%[11.6 µM]
COc1ccc(OC2C=CC(c3ccccc3)OC2CO)cc1 (stereo not drawn)	-17%[11.6 µM]	-1%[11.2 µM]	·	-12%[11.5 µM]	-5%[11.2 µM]	-6%[11.6 µM]
CC/C(=N\Nc1ccccc1[N+](=O)[O-])c1ccc(O)cc1	4.5µM*[quencher]	-6%	7%	1.8µM*	-10%	-11%
O=C(NCC1CC1)c1ccc(Nc2nc3ccc(Br)cc3[nH]2)cc1	13µM*[quencher]	-3%	-37%	?	-1%	?
CCOC(=O)c1c(NC(=O)c2ccco2)n(C2CCCCC2)c2nc3ccccc3nc12	-29%	1%	15%	18µM*	?	?
SMILES	Tau fluor counter	TR SRC2 fluor cs	GoLoco inh red	Tau fibril ThT	TRb SRC2 PPI	Tau FP inhib
Cc1cccc(NS(=O)(=O)c2ccc3nc(-c4ccccc4)[nH]c3c2)c1C	-16%	2%	0%	17%	-4%	?
O=C(NCCSc1c[nH]c2ccccc12)c1c(F)cccc1F	-16%	-7%	3%	-5%	-2%	-2%
COc1ccc(NC(=O)c2oc3ccccc3c2NC(=O)Cc2coc3c(C)c(C)ccc23)cc1	-26%	7%	·	11%	-1%	?
O=C(O)CC/C(=N\Nc1ccc(S(=O)(=O)N2CCOCC2)cc1[N+](=O)[O-])c1cccs1	-17%	-8%	1%	11µM*	-10%	6%
CCN(Cc1cccc(S(=O)(=O)O)c1)c1ccc(C(=C2C=CC(=[N+](CC)Cc3cccc(S(=O)(=O)O)c3)C=C2)c2ccccc2S(=O)(=O)[O-])cc1	·	0%[201 µM]	·	·	-20%[201 µM]	·
CCc1cc(/C(Cc2ccc3ccccc3n2)=N\O)c(O)cc1O	22µM*[quencher]	-7%	16%	-14%	8%	-9%
c1ccc(OCc2nc3ccccc3s2)cc1	-6%	1%	2%	-15%	8%	1%
CCOC(=O)C1(C)C=C(Nc2cccc(C)c2)C(=O)N1c1ccccc1 (stereo not drawn)	-12%	-3%	·	-4%	7%	-16%
COc1ccc(NS(=O)(=O)c2ccc(I)cc2)cc1N1CCN(C)CC1	-19%	0%	-4%	-12%	-8%	7%
Clc1ccc2c(NCCNc3ccnc4cc(Cl)ccc34)ccnc2c1	·	·	7%[14.2 µM]	·	·	·
CN1CC[n+]2c(CN3C(=O)c4ccccc4C3=O)csc21	-1%	-4%	18µM*	-2%	0%	-3%
CCc1ccc(NC(=O)CC2C(=O)N(c3ccc(F)cc3)C(=O)N2Cc2ccc(F)cc2)cc1 (stereo not drawn)	?	1%	·	?	0%	-17%
COc1ccc(/C=C2\SC(=S)NC2=O)cc1OS(=O)(=O)c1ccc(NC(C)=O)cc1	-26%	-13%	6%	13µM*	11%	12%
CCN(CC)c1ccc(N=Cc2ccc(N(CC)CC)cc2O)cc1	?	23%	112%	?	-26%	?
CCCCc1ccc(C2C(C#N)=C(N)SC(N)=C2C#N)s1	25µM*[quencher]	-1%	199%	25µM*	5%	?
CC(C)C[C@H](NC(=O)[C@@H]1CCCN1C(=O)[C@H](CO)NC(=O)[C@H](Cc1ccccc1)NC(=O)CNC(=O)[C@@H]1CCCN1C(=O)[C@@H]1CCCN1C(=O)[C@@H](N)CCCN=C(N)N)C(=O)O	·	1%	·	·	5%	·
O=C(COc1ccc(F)cc1)NCC(c1ccc(Cl)cc1)N1CCCCC1 (stereo not drawn)	4%	40µM*[quencher]	·	11%	-26%	0%
Cc1cccc(-n2nnc(-c3nc(-c4cccs4)no3)c2N)c1	-1%	2%	·	-1%	-7%	-4%
COc1cccc(/C=N/NC(=O)c2oc3nc(-c4ccccc4)cc(-c4ccco4)c3c2N)c1	-14%	0%	-5%	?	-7%	5%
O=C1OC(Nc2ccc3c(c2)OCO3)c2ccccc21 (stereo not drawn)	?	-2%	-15%	13µM*	5%	?
